The source of these data is PubChem BioAssay AID652065 (The Scripps Research Institute Molecular Screening Center, 2013).

Screen size: about 4,300 compounds; about 3,000 (70%) were called active.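 Rule for the calls: active = inhibition above a per-plate cutoff, the mean inhibition of sample wells plus 3 SD (cut at about 35% in these data); inactive = the rest.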 So high a share suggests a set chosen from earlier hits. Only a sample is shown.

The test in a line: small molecules binding CAG repeat RNA – biochemical, fluorescence, confirmation (AID 652065).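 Note: loss of TO-PRO-1 fluorescence as compound displaces dye from 1x1 AA loop RNA; 0% = DMSO only wells and 100% = 100 µM mitoxantrone.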 The note with it: r(CAG) RNA repeat, TO-PRO-1 dye displacement fluorescence; at 3 µM; stronger effect = higher value.
As for `CSc1nnc(NC(=O)c2nc(S(=O)(=O)Cc3ccc(C)cc3)ncc2Cl)s1`, the inhibition (commonly the drop in the measured response relative to a control, in per cent) is 37.4% (active).
Next, `Cc1ccccc1-n1c(SCC(=O)Nc2cccc3ccccc23)nc(O)cc1=O`: 14.2% (inactive); `NC(=O)c1c(Nc2nc3c(F)cccc3s2)sc2c1CCCC2`: 39.3% (active); `Cc1ccc(SC(CC(=O)c2ccc(C(C)(C)C)cc2)C(=O)O)cc1` (stereo unspecified): 44.7% (active).
With `O=C(CCCN1C(=O)/C(=C\c2ccco2)SC1=S)Nc1cccc2ccccc12`, the inhibition was 17% (inactive).
`CCSc1nsc(NC(=O)Nc2cccc(C(C)=O)c2)n1`: the inhibition was 26.3% (inactive).
The value for `Cc1ccccc1-c1ccc2c(c1)O[C@@H](CN(C)Cc1ccc(C(=O)O)cc1)[C@@H](C)CN([C@H](C)CO)S2(=O)=O` was 58.3% (active); that for `CCc1ccc(OC(C)C(=O)Nc2ccc(S(=O)(=O)Nc3cc(C)on3)cc2)cc1` (stereo unspecified) was 26.1% (inactive).
Next, `N#Cc1c(NC(=O)C2CC(Cl)=CCC2C(=O)O)sc2c1CCCCC2` (stereo unspecified): 38% (active); `COC(=O)c1ccc(COc2ccc(/C=C/C(=O)c3ccc(OC)c(CSCC(=O)O)c3)cc2OC)cc1`: 66.9% (active); `CC(Oc1ccc2ccccc2c1)C(=O)NNC(=S)NC(=O)c1ccco1` (stereo unspecified): 42.4% (active).
Take `Cc1noc(NS(=O)(=O)c2ccc(NC(=O)c3oc4ccc(F)cc4c3C)cc2)c1C`: the inhibition is 71.9% (active).
For the compound `CCOc1ccc(-n2c(SCC(=O)Nc3cc(C(=O)O)ccc3Cl)nc3ccccc3c2=O)cc1`, the inhibition was 52.9% (active).
Next, `O=C(O)c1cccc(NC(=O)c2cc(-c3cccc(Cl)c3)nc3ccccc23)c1`: 46.1% (active).
Turning to `CC(C)c1ccc(CC(=O)N2CCC2(C)C(=O)NS(=O)(=O)c2ccc(C(C)(C)C)cc2)cc1` (stereo unspecified), the inhibition is 70.7% (active).
Take `Cc1cc(/C=N/Nc2ccc([N+](=O)[O-])cn2)c(C)n1-c1cccc(C(=O)O)c1`: the inhibition was 35% (active).
The value for `Cc1ccc(C(=O)/C=C/Nc2ccc(S(=O)(=O)Nc3onc(C)c3C)cc2)cc1` was 62.5% (active); that for `COc1ccc(C(CNC(=O)c2cccc(S(=O)(=O)Nc3ccccc3Cl)c2)N2CCOCC2)cc1` (stereo unspecified) was 63.9% (active); that for `Cc1ccc(C(=O)O)cc1-c1ccc(/C=C2\SC(=O)N(CC(=O)Nc3ccc4c(c3)OCO4)C2=O)o1` was 85.1% (active).
Next, `CC[C@@H](C)[C@H](NC(=O)CCc1c(C)c2cc3c4c(oc3c(C)c2oc1=O)CCCC4)C(=O)O`: 52.4% (active); `CCOc1ccc(-n2c(O)c(/C=N/Nc3nnc(C)c(=O)[nH]3)c3ccccc3c2=O)cc1`: 52.6% (active); `CC(=O)Nc1ccc(C(=O)Nc2nc(-c3cc(C)n(Cc4ccccc4)c3C)cs2)cc1`: 20.6% (inactive).
Next, `Cc1c(CCC(=O)N[C@@H](CC(C)C)C(=O)O)c(=O)oc2c(C)c3oc4c(c3cc12)CCCC4`: 48.4% (active); `Cc1ccc(S(=O)(=O)N2[C@@H](c3cccc4ccccc34)C(C(=O)O)=C[C@H]2C(C)(C)C)cc1`: 50.3% (active).
Consider `CSc1ccc(C=Nn2c(-c3ccc(F)cc3)n[nH]c2=S)cc1`, for which the inhibition is 41.7% (active).
Regarding `Cc1ccc(N=C2NC(=O)/C(=C/C=C/c3ccco3)S2)cc1C`, the inhibition is 48.9% (active).
